# The source made the active and inactive calls. How the source made its calls: active means hit-call score of the fitted dose curve at least 0.9, where 1 is the maximum; inactive means score below 0.9.
# Target: Peroxisome proliferator-activated receptor gamma (Homo sapiens) (UniProt P37231)
# Test: ERF_TW_NR_COA_hPPARG: Eurofins (ERF) Nuclear Receptor (NR) Functional Coactivator Assay for human Peroxisome Proliferator-activated Receptor gamma (PPARg) Agonism, conducted at Taiwan lab site
# Procedure: ERF_TW_NR_COA_hPPARG is a biochemical, single-readout assay that uses extracted gene-proteins in a cell-free assay. Measurements were taken 16 hours after chemical dosing in a 96-well plate. See PPARgamma Human NHR Functional Agonist Coactivator Assay, Panlabs.ERF_TW_NR_COA_hPPARG is an assay component calculated from the ERF_TW_NR_COA_hPPARG assay. It is designed to measure FRET using a type of binding reporter as detected by fluorescence intensity of rosiglitazone with fluorimetry technology.Data from the assay component ERF_TW_NR_COA_hPPARG was analyzed at the assay endpoint, ERF_TW_NR_COA_hPPARG, in the positive analysis fitting direction relative to DMSO as the negative control and baseline of activity. Using a type of binding reporter, gain-of-signal activity can be used to understand changes in binding as they relate to gene PPARG. To generalize the intended target to other relatable targets, this assay endpoint is annotated to the nuclear receptor intended target family, where the subfamily is non-steroidal.
# Human recombinant PPARgamma receptors expressed in insect cells are used. […] Determination of the amount of complex formed is read spectrofluorimetrically (excitation: 337 nm, emission: 520/490 nm). Test compound-induced increase fluorescence by 50 percent or more (>/=50%) relative to 1 uM GW1929 response indicates possible PPARgamma receptor agonist activity. […]
# Peroxisome proliferator-activated receptor gamma (Homo sapiens), sequence (P37231 whole entry, looked up): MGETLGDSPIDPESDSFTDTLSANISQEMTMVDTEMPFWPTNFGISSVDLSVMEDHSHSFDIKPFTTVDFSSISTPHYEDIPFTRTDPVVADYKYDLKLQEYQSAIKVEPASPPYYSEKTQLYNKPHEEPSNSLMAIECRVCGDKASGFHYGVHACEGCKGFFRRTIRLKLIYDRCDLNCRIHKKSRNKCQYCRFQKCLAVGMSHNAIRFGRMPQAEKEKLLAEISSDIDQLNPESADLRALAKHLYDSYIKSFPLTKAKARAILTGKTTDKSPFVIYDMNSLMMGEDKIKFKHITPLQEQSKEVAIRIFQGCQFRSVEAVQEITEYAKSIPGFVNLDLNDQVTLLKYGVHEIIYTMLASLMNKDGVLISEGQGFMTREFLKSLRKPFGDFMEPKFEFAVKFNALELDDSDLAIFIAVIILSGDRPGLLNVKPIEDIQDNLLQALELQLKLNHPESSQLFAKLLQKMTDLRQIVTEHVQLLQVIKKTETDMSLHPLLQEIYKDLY
smiles,measurement,value
O=S(=O)(O)C(F)(F)C(F)(F)C(F)(F)C(F)(F)C(F)(F)C(F)(F)C(F)(F)C(F)(F)F,outcome,inactive
